Measured values reported in PubChem BioAssay (NCATS).
Results filed as inconclusive are left out. Active and inactive are the calls of the source. Calls follow the shape of the full dose curve; tested in HEK293 reporter line.

Key:
[1] = qHTS for Inhibitors of the Functional Ribonucleoprotein Complex (vRNP) of Lassa (LASV) Arenavirus: LASV Primary Screen - GLuc reporter signal (AID 1347082); also: nearly all actives have a fitted effect of over 60% in size
[2] = qHTS for Inhibitors of the Functional Ribonucleoprotein Complex (vRNP) of Lassa (LASV) Arenavirus: Viability assay - alamar blue signal for LASV Primary Screen (AID 1347083); also: nearly all actives have a fitted effect of over 80% in size
[3] = qHTS for Inhibitors of the Functional Ribonucleoprotein Complex (vRNP) of Lymphocytic Choriomeningitis Arenaviruses (LCMV): Viability assay - alamar blue signal for LCMV Primary Screen (AID 1347085); also: nearly all actives have a fitted effect of over 80% in size

Measured: Potency
Also: series mostly up to about 57 µM.

O=c1[nH]cnc2nc[nH]c12
inactive: all assays above

O=C(CO)[C@@H](O)[C@H](O)[C@@H](O)CO
inactive: all assays above

CC(=O)O[C@@H]1C(=O)O[C@@H]2[C@H]1OC(=O)[C@@H]2OC(C)=O
inactive: all assays above

CC(C)[N+](C)(C)CC(O)COc1cccc2ccccc12 (centres undefined)
inactive: all assays above

CC(C)(C)C(=O)Oc1ccc(S(=O)(=O)Nc2ccccc2C(=O)NCC(=O)O)cc1
inactive: all assays above

Clc1ccc2nsnc2c1NC1=NCCN1
inactive: all assays above

O=C(CCBr)N1CCN(C(=O)CCBr)CC1
inactive: all assays above

Cn1c(=O)c2c(ncn2CCO)n(C)c1=O
inactive: all assays above

CCCCCCCCCCCCCCCCCCO
inactive: all assays above

N#Cc1ccc(C(c2ccc(C#N)cc2)n2cncn2)cc1
inactive: all assays above

CNC[C@H](O)[C@@H](O)[C@H](O)[C@H](O)CO
inactive: all assays above

Cc1ncc(CO)c(C=O)c1O
inactive: all assays above

CCOc1ccc(NC(=O)CC(C)O)cc1 (centres undefined)
inactive: all assays above

Nc1ccc(S(=O)(=O)NCc2ccccc2)cc1
inactive: all assays above

CC(=O)CC(c1ccccc1)c1c(O)c2ccccc2oc1=O (centres undefined)
inactive: all assays above

CN1C(C(=O)Nc2ccccn2)=C(O)c2sccc2S1(=O)=O
inactive: all assays above

COc1cc(C(=O)OC(COCCC(C)C)CN2CCOCC2)cc(OC)c1OC (centres undefined)
inactive: all assays above

CCOC(=O)Oc1ccc(CCNC(=O)[C@H](CCSC)NC(C)=O)cc1OC(=O)OCC
inactive: all assays above

COC(=O)c1cc(Cl)ccc1NS(=O)(=O)C(F)(F)F
inactive: all assays above

COC(=O)C1=C(C)NC(C)=C(C(=O)OCC(C)=O)C1c1ccccc1[N+](=O)[O-] (centres undefined)
inactive: all assays above

CC(=O)O[C@@H]1CC2C3CCc4cc(OC(=O)c5ccccc5)ccc4C3CCC2(C)[C@H]1OC(C)=O (some centres undefined)
inactive: all assays above

CC(=O)OCC(=O)[C@@]1(O)CC[C@H]2[C@@H]3CCC4=CC(=O)C=C[C@]4(C)[C@@]3(F)[C@@H](O)C[C@@]21C
inactive: all assays above

COC(=O)CCCCC(CCSS/C(CCO)=C(\C)N(C=O)Cc1cnc(C)nc1N)SC(C)=O (centres undefined)
inactive: all assays above

O=C(NCC(O)CO)c1c(I)c(C(=O)NCC(O)CO)c(I)c(N(CCO)C(=O)CO)c1I (centres undefined)
inactive: all assays above

O=C1CC[C@H](C(=O)N2CCCCC2)N1
inactive: all assays above

CC(C)C(=O)c1c(C(C)C)nn2ccccc12
inactive: all assays above

C[C@@H]1CCC[C@H](C)N1
inactive: all assays above

CC(=O)OCC(=O)[C@@]1(O)CC[C@H]2[C@@H]3CCC4=CC(=O)CC[C@]4(C)[C@H]3C(=O)C[C@@]21C
inactive: all assays above

N#CSCC(=O)O
inactive: all assays above

CCN1CCC[C@H]1CNC(=O)c1cc(S(N)(=O)=O)ccc1OC
inactive: all assays above

NC(=O)c1cnccn1
inactive: all assays above

CCc1oc2ccccc2c1C(=O)c1cc(I)c(O)c(I)c1
inactive: all assays above

COc1ccc(C(=O)NCc2ccc(OCCN(C)C)cc2)cc1OC
inactive: all assays above

NC(N)=NC(=O)Cc1c(Cl)cccc1Cl
inactive: all assays above

CC(CCc1ccccc1)NCC(O)c1ccc(O)c(C(N)=O)c1 (centres undefined)
inactive: all assays above

CN=C(NC#N)NCCSCc1csc(N=C(N)N)n1
inactive: all assays above

CC(O)CN(CCN(CC(C)O)CC(C)O)CC(C)O (centres undefined)
inactive: all assays above

O=C(O)c1cc(=O)c2ccccc2o1
inactive: all assays above

NCCCNCCSP(=O)(O)O
inactive: all assays above

Cc1cccc(C)c1NC(=O)CN1CCCCCC1
inactive: all assays above

CN1[C@@H]2CC(OC(=O)[C@H](CO)c3ccccc3)C[C@H]1[C@@H]1O[C@@H]12 (some centres undefined)
inactive: all assays above

c1ccc2sc(SN3CCOCC3)nc2c1
inactive: all assays above

NC(=O)c1cc[n+](CC2=C(C(=O)[O-])N3C(=O)[C@@H](NC(=O)Cc4cccs4)[C@H]3SC2)cc1
inactive: all assays above
